Assay outcomes deposited in PubChem BioAssay by National Center for Advancing Translational Sciences (NCATS).
An excerpt weighted towards active compounds, which were near 4.4% of everything screened.
D1 ag: agonists of human D1 dopamine receptor. activation, % at 2 µM. 1% of 360,000 active. AID 504660. P21728. HEK293 T-REx D1 cells, calcium flux, agonist mode; also: 0% is about no effect
Target sequence (P21728 whole entry, looked up): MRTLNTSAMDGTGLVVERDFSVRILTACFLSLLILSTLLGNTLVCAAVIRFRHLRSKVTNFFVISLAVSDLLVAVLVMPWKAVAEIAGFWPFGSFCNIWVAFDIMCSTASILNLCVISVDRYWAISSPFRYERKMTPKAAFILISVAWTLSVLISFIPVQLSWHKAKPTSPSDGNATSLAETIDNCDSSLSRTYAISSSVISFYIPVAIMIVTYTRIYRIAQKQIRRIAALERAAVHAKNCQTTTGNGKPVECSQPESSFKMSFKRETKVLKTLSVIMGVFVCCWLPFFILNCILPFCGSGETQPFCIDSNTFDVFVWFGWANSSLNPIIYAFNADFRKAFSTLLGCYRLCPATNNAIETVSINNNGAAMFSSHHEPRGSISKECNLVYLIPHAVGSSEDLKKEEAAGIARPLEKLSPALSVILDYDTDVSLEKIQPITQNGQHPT
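Tetracycline-induced HEK293 TREx D1 cells, force-coupled to calcium signalling, were dye-loaded with a no-wash calcium kit. Compound was pin-added after a 10 s baseline. Fluorescence was read kinetically at 1 cycle/s for 180 s, with calcium rises flagged as agonism.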
TRHR PAM: TRH receptor (human) allosteric enhancement | TRHR cells, fluo-8 calcium fluorescence, EC20 TRH enhancement | AID 493056 | enhancement, % at 2 µM | 0.66% of 360,000 active | P34981; in the data active = enhancement above about 30%; also: 0% is about no effect
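Enhancer read-out: after compound pinning and an initial kinetic agonist-mode read, an EC20 of TRH (10 nM final) was injected and fluo-8 calcium signal (Ex 480/Em 530) followed at 1 s/cycle for 100 cycles in TRHR-expressing cells.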
USP1-UAF1 inh: USP1/UAF1 (human) deubiquitinase inhibition. recombinant USP1/UAF1, Ub-Rhodamine cleavage fluorescence. Potency, µM (series often up to 57.1 µM), for the others: top-dose activity change, negative = inhibition, most hits filed as inhibitors. 0.23% of 390,000 active; active = well fitted inhibition curve with a large enough effect; inconclusive = small, poorly fitted or top-dose-only effect; inactive = no such curve, though single readings can be large or run the other way; also: potency is read from the fitted curve at half-maximal effect; % is scaled to controls: 0 for no effect and ±100 for the full control effect; nearly all actives have a fitted effect of over 60% in size
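1 nM enzyme complex + cpd, 15 min RT; start with Ub-Rho 150nM final; kinetic fluorescence ex 480/em 540, 6 reads q60 s. Buffer 50mM HEPES pH 7.8, 0.5mM EDTA, 0.1 mg/ml BSA, 1mM TCEP, 0.01% Tween-20.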
D1 PAM: human D1 dopamine receptor positive modulation. HEK293 TREx D1 cells, calcium flux, dopamine EC20 potentiation. potentiation, % at 10 µM. 0.036% of 360,000 active. AID 504651; in the data active = potentiation above about 30%; also: 0% is about no effect
TRHR ag: agonists of human TRH receptor. P34981. 0.18% of 360,000 active. AID 493084. activation, % at 2 µM. TRHR cells, calcium flux fluo-8, FDSS agonist mode; also: 0% is about no effect
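TRHR-expressing cells loaded with fluo-8 calcium dye; 23 nL library compound pin-transferred, kinetic FDSS fluorescence (Ex 480/Em 530) recorded about 180 s for agonist-induced calcium release, before a 10 nM TRH EC20 addition for potentiator mode.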
D1 antagonist: antagonists of human D1 dopamine receptor. HEK293 TREx D1 cells, calcium flux, dopamine EC80; hits give low values. P21728. activity change, negative = inhibition, % at 10 µM. AID 504652. 3.2% of 360,000 active; in the data active = activity change below about -30%; also: % is scaled to controls: 0 for no effect and ±100 for the full control effect
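Using tetracycline-induced force-coupled D1 Hek293 cells and a calcium dye, signals were followed for 180 s after compound, then for 180 s after EC80 dopamine, to detect inhibitors.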
The depositor's hits bear a star. Rule as the data show it, unless noted: active = activation above about 30%; inactive = the rest.

`Cc1c(C(=O)N(C)C)sc2c1c(=O)n(-c1ccc(Cl)c(Cl)c1)c(=O)n2CC(=O)N1CCCCC1C` (configuration not stated) gave D1 ag 0, TRHR PAM -1, USP1-UAF1 inh -12%, D1 PAM 5, TRHR ag 0 and D1 antagonist 0.
Screening CCC(=O)N/N=C/c1ccc(-c2ccc([N+](=O)[O-])cc2)o1 returned D1 ag 4, TRHR PAM 2, USP1-UAF1 inh -18%, D1 PAM -1, TRHR ag 1 and D1 antagonist 0.
`CCCNC(=S)N1CCC(C(=O)c2ccc3c(c2)OCCO3)CC1` gave D1 ag 15, TRHR PAM -5, USP1-UAF1 inh -22%, D1 PAM -9, TRHR ag 0 and D1 antagonist -34*.
For COc1ccc(CCNC(=O)CSc2nc3c(c(=O)n(C)c(=O)n3C)n2C(C)C)cc1OC the results were D1 ag -1, TRHR PAM 7, USP1-UAF1 inh -7%, D1 PAM 11, TRHR ag 0 and D1 antagonist -4.
Screening Cc1ccc(C(=O)NNC(=O)C2CCN(Cc3ccccc3)CC2)cc1 returned D1 ag 2, TRHR PAM 6, USP1-UAF1 inh -4%, D1 PAM 0, TRHR ag 0 and D1 antagonist 10.
For COc1cccc(N2CCN(C(=O)C3CCN(S(=O)(=O)c4cccc5nonc45)CC3)CC2)c1 the results were D1 ag 3, TRHR PAM -4, USP1-UAF1 inh -18%, D1 PAM -5, TRHR ag 0 and D1 antagonist -12.
For COc1cc2c(cc1OC)C1C/C(=N\O)C(CC(C)C)CN1CC2 (configuration not stated) the results were D1 ag 0, TRHR PAM -2, USP1-UAF1 inh -17%, D1 PAM -22, TRHR ag 0 and D1 antagonist -67*.
Screening COc1cc(Cl)ccc1OCc1cc(C(=O)N2C[C@]3(C)C[C@H]2CC(C)(C)C3)no1 returned D1 ag 38*, TRHR PAM -5, USP1-UAF1 inh -26%, D1 PAM 8, TRHR ag 1 and D1 antagonist 16.
`CC(=O)c1sc(N/N=C\c2ccccc2O)nc1C` gave D1 ag 17, TRHR PAM -1, USP1-UAF1 inh -11%, D1 PAM -2, TRHR ag 21 and D1 antagonist -10.
CC(NC(=O)Nc1cccc([N+](=O)[O-])c1)(C(F)(F)F)C(F)(F)F was read as D1 ag 26, TRHR PAM 3, USP1-UAF1 inh -9%, D1 PAM 2, TRHR ag 1 and D1 antagonist -36*.
CCOCCc1nn2c(=O)cc(COC(=O)c3ccc(NC(=O)c4ccc(F)cc4)cc3)nc2s1 was read as D1 ag -1, TRHR PAM 12, USP1-UAF1 inh 0%, D1 PAM 0, TRHR ag -1 and D1 antagonist 8.
For Cc1cc(OCC(=O)NCc2cccnc2)c2c(C)c(C)c(=O)oc2c1 the results were D1 ag 2, TRHR PAM 4, USP1-UAF1 inh -19%, D1 PAM 0, TRHR ag 0 and D1 antagonist -6.
For Oc1ccc(Cl)cc1C1=Nc2ccccc2N=C(c2cccc(Br)c2)C1 the results were D1 ag 0, TRHR PAM -3, USP1-UAF1 inh -14%, D1 PAM 0, TRHR ag -1 and D1 antagonist 23.
For O=C(NCC(c1ccco1)S(=O)(=O)c1cccs1)c1ccccc1F (configuration not stated) the results were D1 ag 0, TRHR PAM 1, USP1-UAF1 inh -4%, D1 PAM 0 and TRHR ag 0.
For CC(Sc1nnc(-c2ccco2)n1C)C(=O)N1C(C)CCCC1C (configuration not stated) the results were D1 ag 5, TRHR PAM 4, USP1-UAF1 inh -12%, D1 PAM -4, TRHR ag 0 and D1 antagonist -41*.
`CC1=C(C(=O)Nc2ccccc2C)C(c2cccnc2)n2nc(SCc3ccccc3)nc2N1` (configuration not stated) gave D1 ag 3, TRHR PAM 5, USP1-UAF1 inh -3%, D1 PAM -5, TRHR ag 0 and D1 antagonist -38*.
Screening COc1ccc(CCNC(=O)CCc2c(C)nc3c4c(C)cc(C)nc4nn3c2C)cc1OC returned D1 ag -1, TRHR PAM -1, USP1-UAF1 inh 7%, D1 PAM -2, TRHR ag -1 and D1 antagonist -6.
O=C(N/N=C/c1c(O)ccc2ccccc12)c1cccc(C(F)(F)F)c1 was read as D1 ag 162*, TRHR PAM 14, USP1-UAF1 inh inconclusive, D1 PAM 9, TRHR ag 99* and D1 antagonist -31*.
Screening COc1ccc(-c2nc(CNS(=O)(=O)c3ccc(C)cc3)cs2)cc1 returned D1 ag 13, TRHR PAM 6, USP1-UAF1 inh -20%, D1 PAM 0, TRHR ag -2 and D1 antagonist -3.
CCCOc1ccc(C(=O)c2nc3c(n2O)CCCC3)cc1 was read as D1 ag 6, TRHR PAM 6, USP1-UAF1 inh -9%, D1 PAM -5, TRHR ag 0 and D1 antagonist -32*.
`COc1cccc(CN2CCN(Cc3cccc(Oc4ccccc4)c3)CC2)c1OC` gave D1 ag 4, TRHR PAM 31*, USP1-UAF1 inh -14%, D1 PAM 0, TRHR ag 0 and D1 antagonist -9.
CCCn1c(=O)c(C(=O)OCC)c(O)c2cc(Br)ccc21 was read as D1 ag -3, TRHR PAM 32*, USP1-UAF1 inh -10%, D1 PAM 11, TRHR ag 0 and D1 antagonist 2.
`CCOC(=O)c1cc(=O)[nH]c2ccccc12` gave D1 ag 0, TRHR PAM 7, USP1-UAF1 inh -7%, D1 PAM -4, TRHR ag 1 and D1 antagonist 6.
For Oc1ccc(Nc2nc(-c3ccc(Cl)cc3)nc3ccccc23)cc1 the results were D1 ag 4, TRHR PAM -2, USP1-UAF1 inh -36%, D1 PAM -5, TRHR ag -1 and D1 antagonist -34*.
`CCOC(=O)N1CCC(Nc2nc(OC)nc(OC)n2)CC1` gave D1 ag 2, TRHR PAM 0, USP1-UAF1 inh -9%, D1 PAM -8, TRHR ag 0 and D1 antagonist 7.
